Laboratory results as given in publication PMC5540273 (PLoS ONE, 2017).
Like-named read-outs stand apart in the source and are kept apart here.

Experiments:
DMPK2 = tested on: T1, DMPK2; details: concentration: 1 μM, replicates: in singlicate; n = 1
T1 construct: gene CDC42BPG

DMPK = details: concentration: 1 μM, replicates: in singlicate; n = 1
DRAK1 = tested on: T2, DRAK1; details: concentration: 1 μM, replicates: in singlicate; n = 1
T2 construct: gene STK17A

DRAK2 = tested on: T3, DRAK2; details: concentration: 1 μM, replicates: in singlicate; n = 1
T3 construct: gene STK17B

DYRK1A = details: concentration: 1 μM, replicates: in singlicate; n = 1
DYRK1B = details: n = 1
DYRK2 = details: concentration: 1 μM, replicates: in singlicate; n = 1
EGFR = details: concentration: 1 μM, replicates: in singlicate; n = 1
EIF2AK1 = details: concentration: 1 μM, replicates: in singlicate; n = 1
EPHA1 = details: concentration: 1 μM, replicates: in singlicate; n = 1
EPHA2 = details: concentration: 1 μM, replicates: in singlicate; n = 1
EPHA3 = details: concentration: 1 μM, replicates: in singlicate; n = 1
EPHA4 = details: concentration: 1 μM, replicates: in singlicate; n = 1
EPHA5 = details: concentration: 1 μM, replicates: in singlicate; n = 1
EPHA6 = details: n = 1
EPHA7 = details: concentration: 1 μM, replicates: in singlicate; n = 1
EPHA8 = details: concentration: 1 μM, replicates: in singlicate; n = 1
EPHB1 = details: concentration: 1 μM, replicates: in singlicate; n = 1
EPHB2 = details: concentration: 1 μM, replicates: in singlicate; n = 1
EPHB3 = details: concentration: 1 μM, replicates: in singlicate; n = 1
[1] = concentration: 1 μM, replicates: in singlicate
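Note: KINOMEscan kinase panel screen.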

COc1cccc(CNC(=O)NC2CCN(c3ccnc(Nc4ccc(F)cc4)n3)C2)c1 (centres unmarked) [GSK1379723]
%Inh (DMPK2): 0% | %Inh (DMPK): 0% | %Inh (DRAK1): 0% | %Inh (DRAK2): 0% | %Inh (DYRK1A): 39% | %Inh (DYRK1B; [1]): 5% | %Inh (DYRK2): 4% | %Inh (EGFR): 21% | %Inh (EIF2AK1): 0% | %Inh (EPHA1): 12% | %Inh (EPHA2): 2% | %Inh (EPHA3): 0% | %Inh (EPHA4): 0% | %Inh (EPHA5): 0% | %Inh (EPHA6; [1]): 0% | %Inh (EPHA7): 1% | %Inh (EPHA8): 15% | %Inh (EPHB1): 0% | %Inh (EPHB2): 0% | %Inh (EPHB3): 5%

NS(=O)(=O)c1cccc(N/C=C2\C(=O)Nc3ccc(S(=O)(=O)Cc4c(Cl)cccc4Cl)cc32)c1 [GSK398099]
%Inh (DMPK2): 18% | %Inh (DMPK): 0% | %Inh (DRAK1): 0% | %Inh (DRAK2): 0% | %Inh (DYRK1A): 29% | %Inh (DYRK1B; [1]): 14% | %Inh (DYRK2): 9% | %Inh (EGFR): 24% | %Inh (EIF2AK1): 0% | %Inh (EPHA1): 12% | %Inh (EPHA2): 0% | %Inh (EPHA3): 12% | %Inh (EPHA4): 12% | %Inh (EPHA5): 0% | %Inh (EPHA6; [1]): 3% | %Inh (EPHA7): 8% | %Inh (EPHA8): 31% | %Inh (EPHB1): 17% | %Inh (EPHB2): 14% | %Inh (EPHB3): 6%

CC(C)c1ccc(O)cc1Nc1ccnc2ccc(C(F)(F)F)cc12 [GW482059]
%Inh (DMPK2): 0% | %Inh (DMPK): 0% | %Inh (DRAK1): 10% | %Inh (DRAK2): 0% | %Inh (DYRK1A): 13% | %Inh (DYRK1B; [1]): 16% | %Inh (DYRK2): 8% | %Inh (EGFR): 37% | %Inh (EIF2AK1): 3% | %Inh (EPHA1): 6% | %Inh (EPHA2): 0% | %Inh (EPHA3): 0% | %Inh (EPHA4): 19% | %Inh (EPHA5): 0% | %Inh (EPHA6; [1]): 20% | %Inh (EPHA7): 0% | %Inh (EPHA8): 3% | %Inh (EPHB1): 9% | %Inh (EPHB2): 0% | %Inh (EPHB3): 13%

O=C1NC(=O)C(c2ccc(Cl)cc2)=C1Nc1ccc(O)cc1 [SB-340867]
%Inh (DMPK2): 0% | %Inh (DMPK): 0% | %Inh (DRAK1): 0% | %Inh (DRAK2): 0% | %Inh (DYRK1A): 1% | %Inh (DYRK1B; [1]): 0% | %Inh (DYRK2): 0% | %Inh (EGFR): 5% | %Inh (EIF2AK1): 0% | %Inh (EPHA1): 16% | %Inh (EPHA2): 0% | %Inh (EPHA3): 0% | %Inh (EPHA4): 3% | %Inh (EPHA5): 0% | %Inh (EPHA6; [1]): 12% | %Inh (EPHA7): 0% | %Inh (EPHA8): 6% | %Inh (EPHB1): 0% | %Inh (EPHB2): 0% | %Inh (EPHB3): 0%

CS(=O)(=O)Cc1ccc(Nc2nccc(-c3c(-c4cccc(NC(=O)C5CCCCC5)c4)nn4ncccc34)n2)cc1 [GSK350559]
%Inh (DMPK2): 35% | %Inh (DMPK): 0% | %Inh (DRAK1): 0% | %Inh (DRAK2): 0% | %Inh (DYRK1A): 26% | %Inh (DYRK1B; 1 µM): 0% | %Inh (DYRK2): 5% | %Inh (EGFR): 68% | %Inh (EIF2AK1): 22% | %Inh (EPHA1): 6% | %Inh (EPHA2): 51% | %Inh (EPHA3): 16% | %Inh (EPHA4): 14% | %Inh (EPHA5): 0% | %Inh (EPHA6; 1 µM): 2% | %Inh (EPHA7): 15% | %Inh (EPHA8): 15% | %Inh (EPHB1): 2% | %Inh (EPHB2): 3% | %Inh (EPHB3): 5%

Cc1ccc(-c2nc(Nc3ccncc3)c3ccccc3n2)s1 [GSK189015]
%Inh (DMPK2): 13% | %Inh (DMPK): 0% | %Inh (DRAK1): 5% | %Inh (DRAK2): 0% | %Inh (DYRK1A): 28% | %Inh (DYRK1B; [1]): 3% | %Inh (DYRK2): 27% | %Inh (EGFR): 25% | %Inh (EIF2AK1): 0% | %Inh (EPHA1): 16% | %Inh (EPHA2): 28% | %Inh (EPHA3): 0% | %Inh (EPHA4): 23% | %Inh (EPHA5): 100% | %Inh (EPHA6; [1]): 30% | %Inh (EPHA7): 22% | %Inh (EPHA8): 26% | %Inh (EPHB1): 24% | %Inh (EPHB2): 0% | %Inh (EPHB3): 37%

COC(=O)C(Cc1ccccc1)NC(=O)NC1CCN(c2ccnc(Nc3ccc(F)cc3)n2)C1 (centres unmarked) [GSK1379714]
%Inh (DMPK2): 0% | %Inh (DMPK): 0% | %Inh (DRAK1): 0% | %Inh (DRAK2): 0% | %Inh (DYRK1A): 10% | %Inh (DYRK1B; [1]): 10% | %Inh (DYRK2): 0% | %Inh (EGFR): 31% | %Inh (EIF2AK1): 0% | %Inh (EPHA1): 7% | %Inh (EPHA2): 38% | %Inh (EPHA3): 4% | %Inh (EPHA4): 1% | %Inh (EPHA5): 0% | %Inh (EPHA6; [1]): 0% | %Inh (EPHA7): 2% | %Inh (EPHA8): 5% | %Inh (EPHB1): 0% | %Inh (EPHB2): 11% | %Inh (EPHB3): 0%

Cc1ccc(NC(=O)Nc2ccc(Cl)c(C(F)(F)F)c2)cc1-c1ccc(C(=O)Nc2ccncc2)cc1 [GSK1398470]
%Inh (DMPK2): 12% | %Inh (DMPK): 0% | %Inh (DRAK1): 0% | %Inh (DRAK2): 0% | %Inh (DYRK1A): 12% | %Inh (DYRK1B; [1]): 19% | %Inh (DYRK2): 29% | %Inh (EGFR): 25% | %Inh (EIF2AK1): 78% | %Inh (EPHA1): 6% | %Inh (EPHA2): 17% | %Inh (EPHA3): 19% | %Inh (EPHA4): 7% | %Inh (EPHA5): 7% | %Inh (EPHA6; [1]): 20% | %Inh (EPHA7): 15% | %Inh (EPHA8): 26% | %Inh (EPHB1): 23% | %Inh (EPHB2): 17% | %Inh (EPHB3): 19%

Cc1nccc(-c2c(-c3ccc(F)cc3)ncn2CCCN2CCOCC2)n1.Cl [SB-282975]
%Inh (DMPK2): 9% | %Inh (DMPK): 22% | %Inh (DRAK1): 14% | %Inh (DRAK2): 22% | %Inh (DYRK1A): 17% | %Inh (DYRK1B; [1]): 34% | %Inh (DYRK2): 0% | %Inh (EGFR): 17% | %Inh (EIF2AK1): 14% | %Inh (EPHA1): 24% | %Inh (EPHA2): 16% | %Inh (EPHA3): 0% | %Inh (EPHA4): 4% | %Inh (EPHA5): 10% | %Inh (EPHA6; [1]): 8% | %Inh (EPHA7): 9% | %Inh (EPHA8): 10% | %Inh (EPHB1): 15% | %Inh (EPHB2): 15% | %Inh (EPHB3): 3%

Nc1ncnc2occ(-c3ccc4c(c3)CCN4C(=O)Cc3cc(F)ccc3F)c12 [GSK2645446]
%Inh (DMPK2): 51% | %Inh (DMPK): 7% | %Inh (DRAK1): 0% | %Inh (DRAK2): 0% | %Inh (DYRK1A): 6% | %Inh (DYRK1B; [1]): 0% | %Inh (DYRK2): 0% | %Inh (EGFR): 18% | %Inh (EIF2AK1): 0% | %Inh (EPHA1): 11% | %Inh (EPHA2): 0% | %Inh (EPHA3): 12% | %Inh (EPHA4): 0% | %Inh (EPHA5): 0% | %Inh (EPHA6; [1]): 0% | %Inh (EPHA7): 0% | %Inh (EPHA8): 0% | %Inh (EPHB1): 0% | %Inh (EPHB2): 6% | %Inh (EPHB3): 0%
